High-throughput results as filed in PubChem.
Hits are enriched below; roughly 5.4% of the tested compounds scored in any of these assays.
HSF1 inhib – HSF1 inhibition; activity change, negative = inhibition, % at 7.5 µM (by protocol); hit rate 0.77% among 300,000; NIH3T3-HGL HSE-luciferase, MG132-induced, luminescence 8 h; hits give low values; AID 2098;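 active = more than half of replicate wells show activity change below -50%, luminescence cut by over half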;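 also: luciferase reports HSF-1 transcriptional activity via heat shock element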
HSF1 activator – increases HSF-1 driven luciferase reporter signal. NIH3T3-HGL HSF-1 luciferase reporter, MG132, 8 h; 100% = twice DMSO control signal. activation, % at 9 µM. hit rate 1.7% among 300,000;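 active = mean replicate activation of at least 50% with a set share of replicates each reaching 50%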
AHR act – human AHR activation | P35869 | AHR-responsive luciferase reporter cells, luminescence | activation, % at 5 µM | hit rate 2.5% among 320,000 | AID 2796; in the data active = activation above about 47%
Target sequence (P35869 whole entry, looked up): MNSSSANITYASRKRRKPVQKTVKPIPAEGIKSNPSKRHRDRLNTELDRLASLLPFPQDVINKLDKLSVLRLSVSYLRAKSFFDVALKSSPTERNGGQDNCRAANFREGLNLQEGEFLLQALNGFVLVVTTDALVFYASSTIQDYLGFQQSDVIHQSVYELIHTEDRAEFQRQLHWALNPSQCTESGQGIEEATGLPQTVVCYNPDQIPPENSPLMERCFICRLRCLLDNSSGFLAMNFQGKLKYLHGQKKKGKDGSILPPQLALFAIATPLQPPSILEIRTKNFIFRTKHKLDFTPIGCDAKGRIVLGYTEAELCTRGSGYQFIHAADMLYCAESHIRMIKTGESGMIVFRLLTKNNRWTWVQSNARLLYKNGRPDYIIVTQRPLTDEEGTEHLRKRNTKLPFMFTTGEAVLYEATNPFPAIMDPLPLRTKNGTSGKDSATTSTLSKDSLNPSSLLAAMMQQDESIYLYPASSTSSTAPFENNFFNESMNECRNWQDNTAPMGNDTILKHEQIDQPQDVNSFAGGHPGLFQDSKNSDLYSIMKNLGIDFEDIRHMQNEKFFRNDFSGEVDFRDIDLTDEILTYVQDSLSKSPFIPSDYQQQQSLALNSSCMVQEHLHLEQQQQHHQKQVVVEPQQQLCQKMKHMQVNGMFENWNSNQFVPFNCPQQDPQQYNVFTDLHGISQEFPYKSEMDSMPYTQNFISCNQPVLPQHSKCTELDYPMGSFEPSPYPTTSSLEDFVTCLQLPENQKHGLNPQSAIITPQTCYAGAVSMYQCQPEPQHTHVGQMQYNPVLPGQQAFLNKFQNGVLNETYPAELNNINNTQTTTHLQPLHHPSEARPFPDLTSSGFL
DAX1 inh – NR0B1 (DAX1) inhibition; P51843; HEK293 Gal4-DAX1 luciferase reporter, luminescence; inhibition, % at 6.75 µM; hit rate 0.99% among 340,000;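 active = inhibition above the mean over all tested compounds plus 3 SD, cut at about 4.2% in these data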;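 also: inhibition shows as a rise in luminescence from relieved DAX1 repression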
FXN GAA850 act – activators of GAA850 frataxin (FXN) promoter | HEK293 lucGAA850 FXN promoter luciferase reporter, 24 h; percent of 10 µM SAHA response | activation, % at 6 µM | hit rate 0.56% among 360,000 | AID 540364;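 active = activation above the average of all compounds screened plus 3 SD, cutoff fixed separately per campaign, cut at about 7.5% in these data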
Each line names hits and unclear results; the compound was inactive in the other large screens.

CC(Oc1ccc(Cl)cc1Cl)c1nc(-c2ccc(NC(=O)c3ccco3)cc2)no1 (stereo unspecified)	HSF1 activator 61
COc1ccccc1CNC(=O)C1CC(c2ccccc2C(F)(F)F)=NO1 (stereo unspecified)	none
O=C(Nc1ccc2ccccc2c1)c1cccnc1	AHR act 52
Cc1cc(C)cc(NC(=O)CSc2nnc(CN3CCOCC3)n2C)c1	DAX1 inh 4.4
CCOc1ccc(Br)cc1CNc1ccc2c(c1)OCCO2	HSF1 inhib -56.4
O=C1C2CCCCN2C(=O)N1CCCN1CCN(c2ccc(F)cc2)CC1 (stereo unspecified)	HSF1 activator 57
CC(C)(C)N1C(=O)[C@H]2[C@@H](c3ccc(Br)cc3)N3C(=O)N(c4ccccc4)C(=O)[C@@]3(C)[C@H]2C1=O	FXN GAA850 act 12
O=C1c2ccccc2NC(c2ccc(O)cc2)N1/N=C/c1ccc(O)cc1 (stereo unspecified)	HSF1 activator 70
Cc1sc2nc(CN(Cc3cccs3)C(=O)NC3CCCCC3)[nH]c(=O)c2c1C	AHR act 65
Cc1ccc(C)c(N2N=C(C(=O)OCc3nnc(-c4ccccc4)o3)CCC2=O)c1	none
O=C(Nc1nnc(CC(c2ccccc2)c2ccccc2)s1)c1ccco1	DAX1 inh 4.5
O=[N+]([O-])c1cccc(-c2ccc(/C=N/NC(=S)Nc3cccc(F)c3)o2)c1	AHR act 49
CCCn1ccnc1SCC(=O)Nc1c(C)n(C)n(-c2ccccc2)c1=O	none (no result: HSF1 inhib, HSF1 activator)
Cc1csc(NC(=O)CSc2nc3ccccc3c3c2CCCC3)n1	HSF1 activator 58
COc1ccc(-n2ncc3c(=O)n(Cc4c(F)cccc4Cl)cnc32)cc1	none (no result: HSF1 inhib, HSF1 activator)
Cc1cc(NC(=O)c2ccccc2)cc(NC(=O)c2ccccc2)c1C	AHR act 78
O=C(Nc1nccs1)c1ccc(COc2ccccc2)o1	HSF1 activator 56
Cc1nn(C)c(C)c1NC(=S)Nc1ccc(S(=O)(=O)Nc2ncccn2)cc1	none
c1cc(CNc2ccc3c(c2)OCCO3)ccn1	HSF1 inhib -77.8
O=C(CSc1nc2scc(-c3ccccc3)c2c(=O)[nH]1)N1CCCCC1	DAX1 inh 5.6
COc1ccc(N2C(=O)CC(Sc3nnnn3-c3ccc(F)cc3)C2=O)cc1 (stereo unspecified)	HSF1 activator 70.2
CC(C)OCCCN(C)C1CCN(S(=O)(=O)c2ccc(-c3cc(C(F)(F)F)no3)s2)CC1	none
CCn1c(O)c(C=Nc2ccccc2)oc1=S	HSF1 inhib -67.2
CC1=C(C(=O)NC2CC(C)(C)Cc3c2cnn3-c2cccc(F)c2)OCCO1 (stereo unspecified)	none
COc1ccc(/C=N/NC(=O)c2ccccc2OC)cc1COc1ccc(C)cc1	AHR act 47
Cc1ccc(Nc2cc(C)c3c(O)cccc3n2)cc1C	HSF1 inhib -56
Cc1nc2nc(-c3cccs3)[nH]c2cc1Br	HSF1 activator 63, AHR act 58
CCCCc1c(O)nc(SCC(=O)c2ccccc2)n(-c2ccccc2)c1=O	none
O=c1oc2ccccc2cc1NCc1ccccc1O	DAX1 inh 4.2
CC(C)C(=O)NC(=S)Nc1ccc(S(=O)(=O)N2CCN(C)CC2)cc1	none
CCc1nc2ccccc2n1CC(O)COCC1CC=CCC1 (stereo unspecified)	none
Cn1c(CSc2nc3ccccc3n2C)nc2ccccc21	HSF1 activator 70
COCCOc1ccc(C(F)(F)F)cc1NC(=O)COC(=O)C12CC3CC(CC(O)(C3)C1)C2	none
NNC(=S)NC1CC2CC1C1C=CCC21 (stereo unspecified)	HSF1 inhib -54
CNC(=S)N1N=C2c3ccccc3CCC2C1c1ccccc1Cl (stereo unspecified)	none
Cc1ccc(N=C(NOCc2ccc(Cl)cc2Cl)c2nonc2N)c(C)c1	HSF1 activator 59
COc1ccc(CN2CCC[C@]3(N[C@H](c4ccc(C)cc4)[C@@H]4C(=O)N(C)C(=O)[C@@H]43)C2=O)cc1	none (no result: HSF1 inhib, HSF1 activator, AHR act)
Cc1ccccc1C(=O)NC(CC(C)C)C(=O)N1CCN(c2ccccc2)CC1 (stereo unspecified)	none
CCCOc1cccc(-c2cc(C(=O)N/N=C/c3ccccn3)c3ccccc3n2)c1	HSF1 activator 143 (no result: AHR act)
CC(C)C(=O)Nc1nc2cc3c(cc2s1)OCO3	AHR act 66
CCOc1ccc(CCN2CN(CC)CNC2=S)cc1OCC	DAX1 inh 4.9
CCc1ccc(NC(=S)NNC(=O)c2ccccc2OC(F)F)cc1	AHR act 49 (no result: DAX1 inh, FXN GAA850 act)
Nc1nc(NCc2ccccc2)nc(Nc2cccc(F)c2)c1[N+](=O)[O-]	none (no result: HSF1 inhib, HSF1 activator)
O=C(COC(=O)c1ccc2ccccc2c1O)NCC(F)(F)F	none
Cc1ccc(C(=O)Nc2nccc(-c3cccs3)n2)cc1	AHR act 71
COc1ccc([C@@H]2[C@@H]3C(=O)N(C(C)(C)C)C(=O)[C@@H]3[C@]3(CC(C)C)C(=O)N(c4ccc(C(F)(F)F)cc4)C(=O)N23)cc1	none
COc1ccc(-n2nnc3c(SC(C(C)=O)C(=O)N(C)C)ncnc32)cc1 (stereo unspecified)	AHR act 66
CCCc1cc(=O)oc2cc(C)cc(OCC(=O)N3C[C@H]4C[C@@H](C3)c3cccc(=O)n3C4)c12	none (no result: HSF1 inhib, HSF1 activator, AHR act, DAX1 inh)
Cc1cc(NC(=O)CSc2nc3c(C)ccc(C)c3cc2C#N)no1	DAX1 inh 5.7
COCCn1c(COc2ccc(C)cc2)nc2ccccc21	none
CCCCC(=O)Nc1nc2c(OC)ccc(OC)c2s1	AHR act 64
CN(C)CCSc1nc2cc(S(=O)(=O)N3CCCCC3)ccc2o1	none (no result: HSF1 inhib, HSF1 activator)
COc1ccc(C(C)(C)C)cc1NC(=O)C1CC(=O)N(C2CCCC2)C1 (stereo unspecified)	none (no result: HSF1 inhib, HSF1 activator)
O=C1c2ccccc2C(O)(c2ccccc2)N1c1ccncc1 (stereo unspecified)	none
Clc1ccc(-c2nc(NCCN3CCOCC3)c3ccccc3n2)cc1	AHR act 63
CC1CCCC(NC(=O)CN2CCN(S(=O)(=O)c3cccs3)CC2)C1C (stereo unspecified)	none (no result: HSF1 inhib, HSF1 activator)
Cc1cc(NC(=O)c2ccccc2)sc1C	HSF1 activator 60
Cc1ccc(Nc2ncccc2C(=O)NCc2cccs2)c(C)c1	none
CC(=O)OCCNc1cc(N2CCN(C)CC2)c2noc3c2c1C(=O)c1ccccc1-3	none (no result: HSF1 inhib, HSF1 activator, AHR act)
Cc1csc(NC(=O)CCc2nc3ccccc3s2)n1	HSF1 activator 52
CCOC(=O)C1CCN(S(=O)(=O)c2c(Cl)ccc3nonc23)CC1	HSF1 activator 197
COc1ccc(C2C(C(C)=O)=C(O)C(=O)N2c2ccccn2)cc1 (stereo unspecified)	none
O=C1C=CC2(O[C@H](c3ccccc3)[C@@H](c3ccccc3)O2)[C@H](Sc2ccccc2O)C1	none (no result: HSF1 inhib, HSF1 activator, AHR act)
Cc1ccc(Cn2c(C(C)Nc3nc(-c4ccc(F)cc4)cs3)nc3cc(Cl)c(Cl)cc32)cc1 (stereo unspecified)	AHR act 59
c1ccc(-c2csc(Nc3cccnc3)n2)nc1	none
C=CCOc1ccccc1CNc1ccc2c(c1)OCCO2	HSF1 inhib inconclusive
CN(C)c1ccc(NC(=O)c2ccc3c(c2)nnn3C)cc1	none
CCn1c(/C=C/c2ccccc2[N+](=O)[O-])nc2ccccc2c1=O	none
